This is part of a sample that, as a whole, favours compounds with a hit. Of some 83,000 tested, about 20% had one in any assay.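 Percent growth is the endpoint: 0 to 100 indicates growth inhibition (40 means 60% inhibition), 0 means no net growth, and negative values indicate cell death.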 A number with no mark means an inactive call. Active and inactive are the calls of the source. Rule for the calls: active = growth percent below 10; inactive = the rest.
The compounds below were run on NCI-H460 lung (assay: NCI-60 one-dose screen, 48 h (100 = growth as untreated, 0 = no growth, -100 = all killed)). Conditions: 10 µM unless noted.
CN1C(=O)CCC(N2C(=O)c3cccc(NCCOCCOCCNC(=O)c4cc5c(o4)C(=O)c4ccccc4C5=O)c3C2=O)C1=O (stereo not drawn) was tested, and the growth was -73.1% (active).
CC/C=C/[C@@H]1C=C[C@@H]2CCC[C@H]2[C@@H]1CC[C@H](O)[C@H](C)N was tested, and the growth was -83.1% (active).
Compound Cc1ccc2c(n1)C(=O)C(Oc1ccc(F)cc1)=CC2=O has a growth of 101%.
Compound C/C(=N\NC(=O)Cn1c(-c2ccc(S(C)(=O)=O)cc2)nc2cc(Cl)ccc21)c1ccc(Cl)cc1 has a growth of 82.8%.
In the case of Nc1ccn(C2OC(F)(CO)C(O)C2F)c(=O)n1 (stereo not drawn), the growth is reported as 12.7%.
In the case of Cc1ccc(Nc2ccc(Nc3ccc(C)cc3S(=O)(=O)O)c3c2C(=O)c2ccccc2C3=O)c(S(=O)(=O)O)c1, the growth is reported as 102%.
With Cc1ccc(NSc2ccccc2[N+](=O)[O-])cc1 the growth was 14.7%.
In the case of Cc1cc(Cl)nc(N(CCCNc2ccnc3cc(Cl)ccc23)Cc2ccccn2)n1, the growth is reported as 48.7%.
For O=C1NN(C(=O)c2ccc(O)cc2)C(c2ccccc2)=N/C1=C\c1cn(-c2ccccc2)nc1-c1ccccc1, the growth was 100%.
For N#Cc1c(NC(=O)c2cccc(C(F)(F)F)c2)sc2c1CCC(=O)C2, the growth was 3.47% (active).
With CCN(CC)N=Nc1nn(C(=O)Nc2ccc(Cc3ccccc3)cc2)c2ccc(Cl)cc12 the growth was 25.7%.
Cc1ccc(C)c2c1C(=O)OC2=O showed a growth of 111%.
In the case of C=C(C)[C@@H]1CC[C@]2(CNCCO)CC[C@]3(C)[C@H](CC[C@@H]4[C@@]5(C)CCC(N)[C@@](C)(CO)[C@@H]5CC[C@]43C)[C@@H]12 (stereo partly drawn), the growth is reported as -56.4% (active).
For C=CC(=O)Nc1cccc(C)c1Nc1cc(-c2cccnc2Cc2c(C)c(OC)cc(OC)c2C)ncn1, the growth was 4.5% (active).
For O=C(CC12CC3CC(CC(C3)C1)C2)NCCOCCOCCOCCNC(=O)c1cc2c(o1)C(=O)c1ccccc1C2=O, the growth was -71.5% (active).
Compound COc1cc(-c2ccc(N=Nc3c(O)c(C(=O)Nc4ccccc4OC)cc4ccccc34)c(OC)c2)ccc1N=Nc1c(O)c(C(=O)Nc2ccccc2OC)cc2ccccc12 has a growth of 99.6%.
C=CCOc1cccc(/C=C2\SC(=Nc3ccc(O)cc3)NC2=O)c1 was tested, and the growth was 2.23% (active).
For CC(C)CCC[C@@H](C)[C@H]1CCC2C3=CCn4c(=O)ccc(=O)n4C3CC[C@@]21C (stereo partly drawn), the growth was -89.9% (active).
In the case of COc1ccccc1C(=O)NC(=S)Nc1ccc(-c2nc3ccccc3[nH]2)cc1, the growth is reported as 4.59% (active).
COC(=O)[C@]12CC[C@@H](C)[C@H](C)[C@@H]1C1=CC[C@@H]3[C@@]4(C)C(C=O)=C[C@@](C)(CO)C4=CC[C@@]3(C)[C@]1(C)CC2 was tested, and the growth was 17.5%.
In the case of O=C(NCCOCCOCCNc1cccc2c1C(=O)N(C1CCCNC1=O)C2=O)c1cc2c(o1)C(=O)c1ccccc1C2=O (stereo not drawn), the growth is reported as -70.7% (active).
O=C1NC(=S)S/C1=C\N1N=C(c2ccc(Cl)cc2)CC1c1ccc(F)cc1 (stereo not drawn) was tested, and the growth was 95.8%.
Compound Cc1nc2ccc(C(=O)NCc3cc(C(=O)O)c(C)o3)cc2nc1C has a growth of 100%.
With N=C(N)c1ccc(-c2ccc(-c3ccc(Cl)cn3)s2)cc1 the growth was -46.5% (active).

What follows are compounds tested on HOP-92 NSCLC in the same assay as above. Conditions: 10 µM unless noted.
With NC(=S)N/N=C/C(=O)O the growth was 81.8%.
Compound CS(=O)(=O)c1ccc(-c2[nH]c3ccc(F)cc3c2/C=N/NC(N)=S)cc1 has a growth of 55.8%.
For O=[N+]([O-])c1ccc(-c2cc3c(Nc4ccc(Cl)c(C(F)(F)F)c4)ncnc3s2)cc1, the growth was -14.3% (active).
With COC(=O)c1ccc(CSc2nnc(-c3ccncc3)o2)cc1 the growth was 108%.
For NS(=O)(=O)Oc1ccc(NC(=O)C23CC4CC(CC(C4)C2)C3)cc1Cl, the growth was 87.6%.
Compound O=C1N(c2ccccc2)C(=S)N[C@]12[C@H](c1ccccc1)C1CCCN1[C@]21C(=O)NC2C=CC(Cl)=C[C@H]21 (stereo partly drawn) has a growth of 56.7%.
With COc1ccc(-c2nc3ncccn3c2/C=C/C(=O)c2cc(OC)c(OC)c(OC)c2)cc1 the growth was -0.213% (active).
Work on N#C/C(=C\c1ccc(Br)cc1)n1nnc2cc(Cl)c(Cl)cc21 yielded a growth of 33.2%.
O=S(=O)(Cc1ccccc1)c1nc2ccccc2s1 showed a growth of 33.7%.
Compound COc1ccc(-c2nnc(-c3ccc4c(c3)nc(-c3ccccc3)n4C3CCCCC3)o2)cc1 has a growth of 57%.
CN1CCC(=C2c3ccccc3C=Cc3ccccc32)CC1 showed a growth of 67%.
In the case of CNC(=O)NCC1OC(n2cnc3c(NC(=O)Nc4ccccc4)ncnc32)C2OC(C)(C)OC12 (stereo not drawn), the growth is reported as 14.4%.
Compound COc1ccc(-c2cncnc2N)cc1OC has a growth of 85.2%.
Work on O=[N+]([O-])c1ccccc1C(O)Cc1ccc2ccccc2n1 (stereo not drawn) yielded a growth of 77.5%.
CCn1c(Sc2nnc(NC(C)=O)s2)nc2c1c(=O)n(C)c(=O)n2C gave a growth of 77.6%.
CN1C(=O)CCC(N2C(=O)c3cccc(NCCOCCOCCNC(=O)c4cc5c(o4)C(=O)c4ccccc4C5=O)c3C2=O)C1=O (stereo not drawn) showed a growth of 65%.
CC/C=C/[C@@H]1C=C[C@@H]2CCC[C@H]2[C@@H]1CC[C@H](O)[C@H](C)N gave a growth of 12%.
Work on Cc1ccc2c(n1)C(=O)C(Oc1ccc(F)cc1)=CC2=O yielded a growth of 123%.
For C/C(=N\NC(=O)Cn1c(-c2ccc(S(C)(=O)=O)cc2)nc2cc(Cl)ccc21)c1ccc(Cl)cc1, the growth was 86.2%.
In the case of Nc1ccn(C2OC(F)(CO)C(O)C2F)c(=O)n1 (stereo not drawn), the growth is reported as 53.3%.
With Cc1ccc(Nc2ccc(Nc3ccc(C)cc3S(=O)(=O)O)c3c2C(=O)c2ccccc2C3=O)c(S(=O)(=O)O)c1 the growth was 99%.
Work on Cc1ccc(NSc2ccccc2[N+](=O)[O-])cc1 yielded a growth of 37.7%.
Cc1cc(Cl)nc(N(CCCNc2ccnc3cc(Cl)ccc23)Cc2ccccn2)n1 was tested, and the growth was 30.6%.
O=C1NN(C(=O)c2ccc(O)cc2)C(c2ccccc2)=N/C1=C\c1cn(-c2ccccc2)nc1-c1ccccc1 was tested, and the growth was 94.9%.
With N#Cc1c(NC(=O)c2cccc(C(F)(F)F)c2)sc2c1CCC(=O)C2 the growth was -28.5% (active).
Compound CCN(CC)N=Nc1nn(C(=O)Nc2ccc(Cc3ccccc3)cc2)c2ccc(Cl)cc12 has a growth of 102%.
With Cc1ccc(C)c2c1C(=O)OC2=O the growth was 128%.
With C=C(C)[C@@H]1CC[C@]2(CNCCO)CC[C@]3(C)[C@H](CC[C@@H]4[C@@]5(C)CCC(N)[C@@](C)(CO)[C@@H]5CC[C@]43C)[C@@H]12 (stereo partly drawn) the growth was 38.8%.
For C=CC(=O)Nc1cccc(C)c1Nc1cc(-c2cccnc2Cc2c(C)c(OC)cc(OC)c2C)ncn1, the growth was 22.8%.
O=C(CC12CC3CC(CC(C3)C1)C2)NCCOCCOCCOCCNC(=O)c1cc2c(o1)C(=O)c1ccccc1C2=O showed a growth of 27.6%.
COc1cc(-c2ccc(N=Nc3c(O)c(C(=O)Nc4ccccc4OC)cc4ccccc34)c(OC)c2)ccc1N=Nc1c(O)c(C(=O)Nc2ccccc2OC)cc2ccccc12 gave a growth of 77.6%.
C=CCOc1cccc(/C=C2\SC(=Nc3ccc(O)cc3)NC2=O)c1 was tested, and the growth was 30.8%.
CC(C)CCC[C@@H](C)[C@H]1CCC2C3=CCn4c(=O)ccc(=O)n4C3CC[C@@]21C (stereo partly drawn) was tested, and the growth was -94% (active).
COc1ccccc1C(=O)NC(=S)Nc1ccc(-c2nc3ccccc3[nH]2)cc1 showed a growth of 101%.
Work on COC(=O)[C@]12CC[C@@H](C)[C@H](C)[C@@H]1C1=CC[C@@H]3[C@@]4(C)C(C=O)=C[C@@](C)(CO)C4=CC[C@@]3(C)[C@]1(C)CC2 yielded a growth of 38%.
Compound O=C(NCCOCCOCCNc1cccc2c1C(=O)N(C1CCCNC1=O)C2=O)c1cc2c(o1)C(=O)c1ccccc1C2=O (stereo not drawn) has a growth of 22.2%.
O=C1NC(=S)S/C1=C\N1N=C(c2ccc(Cl)cc2)CC1c1ccc(F)cc1 (stereo not drawn) showed a growth of 104%.
In the case of Cc1nc2ccc(C(=O)NCc3cc(C(=O)O)c(C)o3)cc2nc1C, the growth is reported as 90.8%.
N=C(N)c1ccc(-c2ccc(-c3ccc(Cl)cn3)s2)cc1 showed a growth of 34.7%.
